# Laboratory results reported in PubChem BioAssay (NCI).
# This is part of a sample that, as a whole, favours compounds with a hit. Of some 83,000 tested, about 20% had one in any assay.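 Treatment: one concentration, 48 hours, 96-well format. Scoring: percent growth, with anything below 10 considered active.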 Unmarked numbers belong to inactive results. Active and inactive are the calls of the source.
# Columns and labels:
# Assay in all cases: NCI-60 one-dose screen, 48 h (100 = growth as untreated, 0 = no growth, -100 = all killed)
# Details in all cases: 10 µM unless noted
# [1] = test system: HCT-15 colon
# [2] = test system: HT29 colon
# [3] = test system: SNB-75 CNS
# [4] = test system: SNB-19 CNS
# [5] = test system: U251 CNS
# [6] = test system: PC-3 prostate
# [7] = test system: SK-MEL-5 melanoma
# [8] = test system: UACC-62 melanoma
# [9] = test system: LOX IMVI melanoma
# [10] = test system: SK-MEL-28 melanoma
# [11] = test system: EKVX NSCLC
# [12] = test system: SN12C renal
# [13] = test system: UO-31 renal
# [14] = test system: TK-10 renal
# [15] = test system: ACHN renal
# [16] = test system: CAKI-1 renal
# [17] = test system: A498 renal
# [18] = test system: CCRF-CEM leukemia
# [19] = test system: MOLT-4 leukemia
# [20] = test system: SK-MEL-2 melanoma
SMILES,growth [1],growth [2],growth [3],growth [4],growth [5],growth [6],growth [7],growth [8],growth [9],growth [10],growth [11],growth [12],growth [13],growth [14],growth [15],growth [16],growth [17],growth [18],growth [19],growth [20] [%]
CC(=O)OC[C@H](O)[C@@]1(O)CC[C@H]2[C@@H]3CCC4=CC(=O)CC[C@]4(C)[C@H]3[C@@H](O)C[C@@]21C,105%,101%,117%,109%,111%,95.4%,101%,104%,103%,114%,87.3%,85.9%,78%,112%,111%,85.5%,112%,89.4%,89%,–
CCC12CCC3c4ccc(O)cc4CCC3C1CC(O)C2O (centres undefined),57.4%,96.9%,65.8%,90.1%,56.5%,85.5%,63.4%,67.6%,81%,67.2%,83.7%,82.5%,65.9%,85.3%,103%,59.4%,67.1%,85.4%,69.4%,–
COc1ccc(OC)c(/C=C2\Oc3cc(O)ccc3C2=O)c1,75%,100%,88.6%,95.5%,89.5%,95.5%,92.4%,89%,88.6%,88.5%,91.4%,85.8%,60.3%,103%,68.3%,93.7%,–,96.1%,100%,–
CCC(=O)Nc1nnc(Cc2ccc(OC)c(OC)c2)s1,31.7%,-46.9% (active),-83.3% (active),2.39% (active),-52.9% (active),9.29% (active),46.6%,-3.8% (active),15.6%,-97.7% (active),–,2.77% (active),19.6%,-37.7% (active),4.03% (active),-33.6% (active),85.2%,38.3%,48.9%,–
Clc1ccccc1Nc1ccc2nnc(-c3ccncc3)n2n1,91.8%,99.2%,96.2%,107%,97.4%,75.7%,97.9%,98.4%,96.1%,122%,–,87%,89.5%,76.8%,96.6%,86.1%,72.8%,79.1%,89.6%,–
O=[N+]([O-])c1ccc(C=C2C(Cl)=C(Cl)C(Cl)=C2Cl)cc1,31.4%,30.9%,81.5%,80.6%,20.1%,58.5%,121%,71.7%,–,107%,91.6%,52.3%,-19.8% (active),28.3%,45.5%,53%,104%,15.7%,5.43% (active),102
NC1=NC(c2ccccc2OS(=O)(=O)c2ccc(Br)cc2)n2c(nc3ccccc32)N1 (centres undefined),102%,92.1%,80.2%,98.1%,86.9%,80.1%,91%,82.7%,–,102%,99.1%,87.7%,73.5%,99%,94.5%,104%,101%,–,79.3%,101
CCCCC(O)Cn1ncc(C(=O)OCC)c1NC(=O)NCc1ccccc1C(F)(F)F (centres undefined),98%,107%,92.6%,94.4%,95.3%,86.6%,95.9%,87.6%,98.4%,111%,101%,99.7%,82.6%,96.3%,97.4%,84.2%,–,104%,93.9%,–
O=C1CCC(N2Cc3c(C#CCCCNC(=O)c4cc5c(o4)C(=O)c4ccccc4C5=O)cccc3C2=O)C(=O)N1 (centres undefined),76%,-15.4% (active),-98.7% (active),-8.73% (active),-27.7% (active),4.79% (active),-99.2% (active),-84.4% (active),-88.3% (active),-22.9% (active),64.4%,-92.2% (active),86.4%,101%,71.7%,78.7%,–,12.3%,8.52% (active),–
O=C1c2ccccc2-c2nnc(-c3ccc(Br)cc3)cc21,59.8%,82.5%,36.9%,87.1%,28.8%,51.3%,51.1%,16%,1.78% (active),13.8%,–,27.9%,46.9%,119%,34.8%,60.3%,97%,20.7%,4.61% (active),–
COC(=O)c1c2c(c(C)[n+]([O-])c1C)C(=O)C=C(NCc1cccc(OC)c1)C2=O,-74.8% (active),2.57% (active),-97.7% (active),-88.4% (active),-39.3% (active),-2.04% (active),-97.2% (active),-68.1% (active),-79.7% (active),-22.3% (active),-68.7% (active),-93.4% (active),-62.5% (active),4.5% (active),-81.5% (active),-32.6% (active),–,-17.1% (active),-45.9% (active),–
Cc1c(C(=O)Nc2nc(-c3ccccc3)cs2)nnn1-c1cccc2ccccc12,57.9% [50 µM],64.3% [50 µM],80.6% [50 µM],72.3% [50 µM],72.7% [50 µM],53.8% [50 µM],-2.94% [50 µM] (active),49.2% [50 µM],43.4% [50 µM],69.9% [50 µM],39.3% [50 µM],67.9% [50 µM],49.7% [50 µM],–,58.1% [50 µM],35.8% [50 µM],58.5% [50 µM],47.2% [50 µM],30.4% [50 µM],–
COc1ccc(/C=N/OCC(O)CN2CCC(O)CC2)cc1OC1CCCC1 (centres undefined),109%,104%,80%,95.9%,103%,94.7%,98.8%,103%,105%,105%,–,103%,88.6%,106%,104%,95.4%,–,113%,–,–
O=C1c2ccccc2-c2cn(Cc3ccccc3)c3cccc(c23)C1c1cccnc1 (centres undefined),31.2%,4.25% (active),23.2%,54%,25%,55.4%,21.7%,47.3%,57.4%,53.9%,80.5%,59.5%,54.9%,55.7%,51.2%,51.4%,43.3%,19.3%,34.8%,–
O=C1/C(=C/c2ccc([N+](=O)[O-])cc2)Oc2ccc(O)cc21,84.3%,46.8%,95.7%,90.7%,63.6%,87.9%,86.8%,41.4%,60%,107%,91.9%,85.8%,70.4%,17.8%,82.3%,5.52% (active),–,72.5%,18.7%,–
CC(=O)N(CC(O)CO)c1c(I)c(C(=O)NCCO)c(I)c(C(=O)NCC(O)CO)c1I (centres undefined),96.4%,99.9%,95.6%,106%,100%,81.3%,91.7%,111%,–,112%,105%,98.9%,69.3%,114%,103%,99.3%,110%,93.4%,84.3%,95.8
COc1ccc2nc(-n3nc(C)cc3C)c(-n3nc(C)cc3C)nc2c1,102%,100%,116%,102%,106%,105%,100%,105%,101%,107%,91.7%,104%,86.5%,113%,113%,93.4%,96.7%,–,104%,–
